Source: PubChem BioAssay (EPA / NIEHS)
Results filed as inconclusive are left out. The source made the active and inactive calls. The calls were made as follows, unless noted: active = hit-call score of the fitted dose curve at least 0.9, where 1 is the maximum; inactive = score below 0.9.

How the values were obtained:
[1] = BSK_3C_VCAM1: BioMAP Diversity Plus: 3C Assay for Vascular cell adhesion molecule 1 (VCAM1) Biomarker Activity (AID 2282999); conditions: BioMAP 3C HUVEC, VCAM1 ELISA, cytokine-stimulated; actives raise or lower the signal
Outline: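 Human umbilical vein endothelial cells (3C system), biomarker read by ELISA 24 h after dosing; bidirectional fit against DMSO baseline. Cytotoxicity tracked by SRB total-protein staining in parallel cultures at biomarker time.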

[2] = BSK_4H_Eotaxin3: BioMAP Diversity Plus: 4H Assay for Eotaxin 3 Biomarker Activity (AID 2283000); conditions: primary human endothelial cells (HUVEC); actives raise or lower the signal;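 also: CCL26 protein level quantified by ELISA in parallel with SRB cytotoxicity check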
Outline: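 Eotaxin-3 (CCL26) levels were measured by ELISA in HUVEC primary cultures 24 h post-dosing. Gain or loss of signal was fitted in both directions, with DMSO serving as baseline and negative control.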

[3] = target: human Peroxisome Proliferator-activated Receptor alpha (PPARa), PPARA (gene 5465) (UniProt Q07869); test: ATG_PPARa_TRANS: Attagene TRANS-FACTORIAL HepG2 Assay for human Peroxisome Proliferator-activated Receptor alpha (PPARa) (AID 2283001; active = hit-call score of the fitted dose curve at least 0.9, where 1 is the maximum)
Outline: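 HepG2 cells transiently transfected with multiplexed GAL4-UAS reporters driven by exogenous chimeric NR-Gal4 proteins; reporter mRNA measured after 24 h dosing. Read-out by RT-PCR, 6-FAM labelling, HpaI digestion and capillary electrophoresis; gain of signal versus DMSO.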

[4] = read-out: Intercellular Adhesion Molecule 1 (ICAM1), ICAM1 (gene 3383); test: BSK_3C_ICAM1: BioMAP Diversity Plus: 3C Assay for Intercellular Adhesion Molecule 1 (ICAM1) Biomarker Activity (AID 2283003); conditions: primary human endothelial cells (HUVEC); actives raise or lower the signal
Outline: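 HUVEC primary cells stimulated under 3C conditions; ICAM1 measured by ELISA 24 h after compound dosing. Curves fitted bidirectionally against the DMSO baseline. Overt cytotoxicity checked by SRB staining of parallel cultures.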

[5] = BSK_3C_Proliferation: Cell Proliferation Assessment in the BioMAP Diversity Plus: 3C Assay (AID 2283006); conditions: primary human endothelial cells (HUVEC)
Outline: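 Subconfluent HUVEC (3C system) cultured with chemical; relative cell number read at 48 h by sulforhodamine B total-protein staining (0.1% SRB after 10% TCA fixation, 560 nm). Bidirectional fit relative to DMSO.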

[6] = target: Peroxisome proliferator-activated receptor gamma (Homo sapiens) (UniProt P37231); test: ATG_PPARg_TRANS: Attagene TRANS-FACTORIAL HepG2 Assay for human Peroxisome Proliferator-activated Receptor-gamma (PPARg) (AID 2283007; active = hit-call score of the fitted dose curve at least 0.9, where 1 is the maximum)
Outline: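 Twenty-four hours after chemical dosing of transiently transfected HepG2 cells, isolated RNA was converted to cDNA, reporter sequences amplified and 6-FAM-labelled, then HpaI-digested and analysed by capillary electrophoresis. Signal increase against DMSO was fitted.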

[7] = target: Nuclear receptor subfamily 1 group I member 2 (Homo sapiens) (UniProt O75469); test: ATG_PXR_TRANS: Attagene TRANS-FACTORIAL HepG2 Assay for human Pregnane X Receptor (PXR) (AID 2283008; active = hit-call score of the fitted dose curve at least 0.9, where 1 is the maximum)
Outline: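 Measures mRNA induction of a GAL4-UAS-driven reporter in human HepG2 cells transiently expressing PXR fused to Gal4, following 24 h treatment. DMSO served as negative control and baseline.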

[8] = target: human Retinoid X Receptor beta (RXRb), RXRB (gene 6257) (UniProt P28702); test: ATG_RXRb_TRANS: Attagene TRANS-FACTORIAL HepG2 Assay for human Retinoid X Receptor beta (RXRb) (AID 2283013; active = hit-call score of the fitted dose curve at least 0.9, where 1 is the maximum)
Outline: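 HepG2 cells were transiently transfected with multiplexed GAL4-UAS reporters and a chimeric RXRb-Gal4 construct, then exposed for 24 h. Reporter mRNA was quantified by RT-PCR, FAM labeling, HpaI digestion and capillary electrophoresis; gain of signal was scored against DMSO.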

[9] = target: human Thyroid Receptor alpha (THRa1), THRA (gene 7067) (UniProt P10827); test: ATG_THRa1_TRANS: Attagene TRANS-FACTORIAL HepG2 Assay for human Thyroid Receptor alpha (THRa1) (AID 2283014; active = hit-call score of the fitted dose curve at least 0.9, where 1 is the maximum)
Outline: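 HepG2 cells transiently transfected with chimeric NR-Gal4 and GAL4-UAS reporter units, dosed 24 h. Reporter mRNA quantified by RT-PCR, fluorescent labeling, HpaI digestion and capillary electrophoresis; gain-of-signal fit versus DMSO.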

[10] = read-out: E-selectin (Homo sapiens) (UniProt P16581); test: BSK_3C_Eselectin: BioMAP Diversity Plus: 3C Assay for Eselectin Biomarker Activity (AID 2283015); conditions: primary human endothelial cells (HUVEC); actives raise or lower the signal;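 also: cell surface E-selectin protein quantified by ELISA 24 h after dosing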
Outline: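 Primary human umbilical vein endothelial cells (3C system), read 24 h after compound addition; E-selectin measured by ELISA. Bidirectional curve fitting against DMSO baseline; cytotoxicity by parallel SRB total-protein staining.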

[11] = read-out: Interleukin-1 alpha (IL1a), IL1A (gene 3552); test: BSK_BE3C_IL1a: BioMAP Diversity Plus: BE3C Assay for Interleukin-1 alpha (IL1a) Biomarker Activity (AID 2283016); conditions: primary human bronchial epithelial cells; actives raise or lower the signal
Outline: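 Human primary bronchial epithelial cells, 24 h chemical exposure; IL-1a quantified by ELISA, fitted bidirectionally against DMSO. Cytotoxicity assessed in parallel by SRB total-protein staining at the time of measurement.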

[12] = read-out: Monocyte Chemoattractant Protein-1 (MCP1), CCL2 (gene 6347); test: BSK_3C_MCP1: BioMAP Diversity Plus: 3C Assay for Monocyte Chemoattractant Protein-1 (MCP1) Biomarker Activity (AID 2283017); conditions: primary human endothelial cells (HUVEC); actives raise or lower the signal
Outline: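 Human umbilical vein endothelial cells (3C system) exposed to chemicals for 24 h; MCP-1 quantified by ELISA against the DMSO baseline with bidirectional fitting, and parallel SRB staining used to assess cytotoxicity.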

[13] = read-out: Monocyte Chemoattractant Protein-1 (MCP1), CCL2 (gene 6347); test: BSK_4H_MCP1: BioMAP Diversity Plus: 4H Assay for Monocyte Chemoattractant Protein-1 (MCP1) Biomarker Activity (AID 2283018); conditions: primary human endothelial cells (HUVEC); actives raise or lower the signal
Outline: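 Human umbilical vein endothelial cells (4H system) exposed to chemicals for 24 h in 96-well format. MCP-1 measured by ELISA; bidirectional fitting against DMSO, with SRB total-protein staining in parallel cultures for cytotoxicity.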

[14] = target: human RAR-related Orphan Receptor beta (RORb), RORB (gene 6096) (UniProt Q92753); test: ATG_RORb_TRANS: Attagene TRANS-FACTORIAL HepG2 Assay for human RAR-related Orphan Receptor beta (RORb) (AID 2283010; active = hit-call score of the fitted dose curve at least 0.9, where 1 is the maximum)
Outline: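 HepG2 cells transiently transfected with GAL4-UAS reporter units expressing chimeric NR-Gal4 protein; reporter mRNA measured 24 h after dosing by RT-PCR, 6-FAM labelling and capillary electrophoresis. Gain-of-signal fitted relative to DMSO baseline.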

[15] = target: human Retinoic Acid Receptor beta (RARb), RARB (gene 5915) (UniProt P10826); test: ATG_RARb_TRANS: Attagene TRANS-FACTORIAL HepG2 Assay for human Retinoic Acid Receptor beta (AID 2283004; active = hit-call score of the fitted dose curve at least 0.9, where 1 is the maximum)
Outline: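 HepG2 cells were transiently transfected with GAL4-UAS reporter units that report activity of exogenous chimeric NR-Gal4 proteins, then exposed to compound for 24 h. Reporter mRNA was quantified by RT-PCR with capillary electrophoresis fluorescence, as gain of signal over DMSO.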

[16] = target: Retinoic acid receptor alpha (Homo sapiens) (UniProt P10276); test: ATG_RARa_TRANS: Attagene TRANS-FACTORIAL HepG2 Assay for human Retinoic Acid Receptor alpha (RARa) (AID 2283005; active = hit-call score of the fitted dose curve at least 0.9, where 1 is the maximum)
Outline: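 HepG2 transiently transfected with multiplex GAL4-UAS reporter units including a human RARa–GAL4 chimera; 24 h compound exposure. Reporter mRNA quantified by RT-PCR, 6-FAM labeling and capillary electrophoresis; gain of signal versus DMSO.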

[17] = target: human Retinoic Acid Receptor gamma (RARg), RARG (gene 5916) (UniProt P13631); test: ATG_RARg_TRANS: Attagene TRANS-FACTORIAL HepG2 Assay for human Retinoic Acid Receptor gamma (RARg) (AID 2283009; active = hit-call score of the fitted dose curve at least 0.9, where 1 is the maximum)
Outline: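 HepG2 transiently transfected with GAL4-UAS reporter units and chimeric NR-Gal4 constructs; 24 h compound exposure. Reporter mRNA quantified by RT-PCR, FAM labeling, HpaI digestion and capillary electrophoresis; gain-of-signal versus DMSO.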

Sequence of E-selectin (Homo sapiens) (P16581 whole entry, looked up): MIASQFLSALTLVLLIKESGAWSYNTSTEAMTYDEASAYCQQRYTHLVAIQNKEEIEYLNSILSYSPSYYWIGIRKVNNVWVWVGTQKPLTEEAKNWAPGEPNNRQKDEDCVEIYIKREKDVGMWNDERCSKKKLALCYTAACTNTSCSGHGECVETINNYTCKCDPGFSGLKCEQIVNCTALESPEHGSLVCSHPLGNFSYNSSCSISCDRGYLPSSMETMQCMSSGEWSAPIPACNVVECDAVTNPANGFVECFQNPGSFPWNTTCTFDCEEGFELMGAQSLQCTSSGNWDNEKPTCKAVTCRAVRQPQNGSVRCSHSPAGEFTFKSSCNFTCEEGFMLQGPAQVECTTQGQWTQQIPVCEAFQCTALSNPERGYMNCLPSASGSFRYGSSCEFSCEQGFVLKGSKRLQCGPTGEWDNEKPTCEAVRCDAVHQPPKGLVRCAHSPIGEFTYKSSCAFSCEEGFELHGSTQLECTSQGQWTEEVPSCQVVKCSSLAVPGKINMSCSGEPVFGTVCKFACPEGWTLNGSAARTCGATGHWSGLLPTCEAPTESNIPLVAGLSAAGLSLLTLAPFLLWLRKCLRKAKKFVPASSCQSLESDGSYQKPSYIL
Sequence of Peroxisome proliferator-activated receptor gamma (Homo sapiens) (P37231 whole entry, looked up): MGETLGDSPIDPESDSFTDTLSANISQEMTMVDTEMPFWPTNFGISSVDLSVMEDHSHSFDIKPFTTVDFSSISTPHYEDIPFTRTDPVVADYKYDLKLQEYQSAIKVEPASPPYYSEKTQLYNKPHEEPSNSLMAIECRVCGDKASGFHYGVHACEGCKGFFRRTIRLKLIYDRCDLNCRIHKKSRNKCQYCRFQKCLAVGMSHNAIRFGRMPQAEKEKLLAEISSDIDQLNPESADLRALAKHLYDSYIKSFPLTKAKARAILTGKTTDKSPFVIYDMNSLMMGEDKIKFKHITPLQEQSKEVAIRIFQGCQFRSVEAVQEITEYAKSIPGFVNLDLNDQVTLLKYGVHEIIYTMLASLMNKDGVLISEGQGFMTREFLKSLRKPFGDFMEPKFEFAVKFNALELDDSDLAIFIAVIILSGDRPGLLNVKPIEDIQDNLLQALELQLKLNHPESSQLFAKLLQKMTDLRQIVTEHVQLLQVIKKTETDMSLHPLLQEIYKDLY
Sequence of human RAR-related Orphan Receptor beta (RORb), RORB (gene 6096) (Q92753 whole entry, looked up, the tested form may be a part): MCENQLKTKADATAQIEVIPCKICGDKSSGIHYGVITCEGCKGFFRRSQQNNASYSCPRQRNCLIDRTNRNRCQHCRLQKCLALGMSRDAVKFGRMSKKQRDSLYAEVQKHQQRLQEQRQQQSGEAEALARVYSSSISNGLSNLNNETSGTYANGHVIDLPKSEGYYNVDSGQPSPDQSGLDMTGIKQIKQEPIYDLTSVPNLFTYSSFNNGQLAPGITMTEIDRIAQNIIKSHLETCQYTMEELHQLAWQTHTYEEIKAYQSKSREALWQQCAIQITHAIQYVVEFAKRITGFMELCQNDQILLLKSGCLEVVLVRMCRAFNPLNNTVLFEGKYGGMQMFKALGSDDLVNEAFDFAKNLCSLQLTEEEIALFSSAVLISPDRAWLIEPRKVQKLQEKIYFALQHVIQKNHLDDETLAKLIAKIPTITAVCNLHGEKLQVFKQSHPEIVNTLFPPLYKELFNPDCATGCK
Sequence of human Retinoid X Receptor beta (RXRb), RXRB (gene 6257) (P28702 whole entry, looked up, the tested form may be a part): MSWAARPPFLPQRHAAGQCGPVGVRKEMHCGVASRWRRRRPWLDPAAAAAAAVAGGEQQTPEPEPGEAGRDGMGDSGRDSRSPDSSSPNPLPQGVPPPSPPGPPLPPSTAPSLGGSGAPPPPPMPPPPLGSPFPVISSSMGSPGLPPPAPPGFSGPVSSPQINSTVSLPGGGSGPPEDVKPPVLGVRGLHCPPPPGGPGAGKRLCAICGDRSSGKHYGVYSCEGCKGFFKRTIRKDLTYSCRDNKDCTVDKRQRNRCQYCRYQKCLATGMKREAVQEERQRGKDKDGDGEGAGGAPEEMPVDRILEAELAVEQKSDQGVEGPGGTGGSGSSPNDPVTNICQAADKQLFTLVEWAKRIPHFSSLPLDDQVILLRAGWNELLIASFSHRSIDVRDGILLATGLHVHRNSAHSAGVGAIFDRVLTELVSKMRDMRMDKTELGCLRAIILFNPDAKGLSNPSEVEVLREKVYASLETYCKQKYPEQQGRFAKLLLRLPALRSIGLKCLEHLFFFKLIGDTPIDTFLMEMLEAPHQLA
Sequence of human Peroxisome Proliferator-activated Receptor alpha (PPARa), PPARA (gene 5465) (Q07869 whole entry, looked up, the tested form may be a part): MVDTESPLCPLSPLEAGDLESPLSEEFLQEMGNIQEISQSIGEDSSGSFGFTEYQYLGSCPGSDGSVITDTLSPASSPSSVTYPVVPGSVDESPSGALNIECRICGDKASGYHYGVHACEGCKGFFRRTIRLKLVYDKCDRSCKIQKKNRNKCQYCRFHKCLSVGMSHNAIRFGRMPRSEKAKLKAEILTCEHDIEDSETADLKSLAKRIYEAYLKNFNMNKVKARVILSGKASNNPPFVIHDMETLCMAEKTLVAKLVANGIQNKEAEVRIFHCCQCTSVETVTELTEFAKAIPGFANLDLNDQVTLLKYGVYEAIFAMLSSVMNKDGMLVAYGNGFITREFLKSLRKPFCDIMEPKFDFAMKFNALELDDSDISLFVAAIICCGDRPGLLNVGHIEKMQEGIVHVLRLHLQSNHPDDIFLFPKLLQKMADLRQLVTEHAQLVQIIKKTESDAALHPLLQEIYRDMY
Sequence of Nuclear receptor subfamily 1 group I member 2 (Homo sapiens) (O75469 whole entry, looked up, the tested form may be a part): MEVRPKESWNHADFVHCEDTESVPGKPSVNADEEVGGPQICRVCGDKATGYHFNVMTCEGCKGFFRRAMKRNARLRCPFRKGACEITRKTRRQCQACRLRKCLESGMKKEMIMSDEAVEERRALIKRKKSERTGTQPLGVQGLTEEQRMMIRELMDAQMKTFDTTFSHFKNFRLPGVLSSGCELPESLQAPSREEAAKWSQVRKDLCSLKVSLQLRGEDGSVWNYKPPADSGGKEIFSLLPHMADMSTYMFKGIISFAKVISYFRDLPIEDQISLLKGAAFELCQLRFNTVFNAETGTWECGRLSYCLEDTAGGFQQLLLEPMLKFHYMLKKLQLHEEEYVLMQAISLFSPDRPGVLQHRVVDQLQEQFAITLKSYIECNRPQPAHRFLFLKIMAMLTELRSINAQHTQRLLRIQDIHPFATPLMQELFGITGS
Sequence of Retinoic acid receptor alpha (Homo sapiens) (P10276 whole entry, looked up, the tested form may be a part): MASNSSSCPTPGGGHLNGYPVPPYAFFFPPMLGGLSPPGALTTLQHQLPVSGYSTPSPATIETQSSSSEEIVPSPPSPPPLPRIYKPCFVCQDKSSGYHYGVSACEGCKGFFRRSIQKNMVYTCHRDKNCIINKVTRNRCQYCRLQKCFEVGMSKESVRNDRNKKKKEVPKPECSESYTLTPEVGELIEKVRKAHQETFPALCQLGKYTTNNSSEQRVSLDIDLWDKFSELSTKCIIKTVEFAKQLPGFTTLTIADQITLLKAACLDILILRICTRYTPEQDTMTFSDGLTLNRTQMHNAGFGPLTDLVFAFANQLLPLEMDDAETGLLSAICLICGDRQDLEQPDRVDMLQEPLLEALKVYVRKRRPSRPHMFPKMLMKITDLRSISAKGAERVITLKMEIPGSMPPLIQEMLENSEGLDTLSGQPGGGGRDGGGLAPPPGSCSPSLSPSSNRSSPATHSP
Sequence of human Retinoic Acid Receptor gamma (RARg), RARG (gene 5916) (P13631 whole entry, looked up, the tested form may be a part): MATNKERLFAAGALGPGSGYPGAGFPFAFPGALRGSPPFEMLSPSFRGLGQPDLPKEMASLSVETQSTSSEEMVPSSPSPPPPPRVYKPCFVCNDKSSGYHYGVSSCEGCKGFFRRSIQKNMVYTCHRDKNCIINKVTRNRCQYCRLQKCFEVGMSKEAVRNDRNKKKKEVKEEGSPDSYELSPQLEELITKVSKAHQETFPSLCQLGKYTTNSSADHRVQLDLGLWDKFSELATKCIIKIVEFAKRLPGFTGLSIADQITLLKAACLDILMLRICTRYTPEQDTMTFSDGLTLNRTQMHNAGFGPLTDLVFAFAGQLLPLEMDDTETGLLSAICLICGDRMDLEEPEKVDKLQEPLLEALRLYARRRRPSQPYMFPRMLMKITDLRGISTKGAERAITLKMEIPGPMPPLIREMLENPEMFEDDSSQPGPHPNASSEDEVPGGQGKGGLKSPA
Sequence of human Thyroid Receptor alpha (THRa1), THRA (gene 7067) (P10827 whole entry, looked up, the tested form may be a part): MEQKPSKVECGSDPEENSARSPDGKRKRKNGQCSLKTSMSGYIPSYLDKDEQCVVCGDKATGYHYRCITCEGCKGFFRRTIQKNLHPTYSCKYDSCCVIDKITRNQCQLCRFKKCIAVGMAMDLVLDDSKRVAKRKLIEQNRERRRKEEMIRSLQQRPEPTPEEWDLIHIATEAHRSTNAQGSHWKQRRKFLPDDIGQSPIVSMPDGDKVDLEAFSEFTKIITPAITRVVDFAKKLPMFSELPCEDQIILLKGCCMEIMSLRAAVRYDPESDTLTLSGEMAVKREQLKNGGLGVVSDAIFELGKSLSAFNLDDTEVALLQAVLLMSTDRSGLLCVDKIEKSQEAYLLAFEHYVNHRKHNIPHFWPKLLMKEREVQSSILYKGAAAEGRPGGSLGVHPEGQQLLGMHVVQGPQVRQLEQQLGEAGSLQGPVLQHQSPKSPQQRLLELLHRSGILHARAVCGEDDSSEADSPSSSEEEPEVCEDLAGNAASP
Sequence of human Retinoic Acid Receptor beta (RARb), RARB (gene 5915) (P10826 whole entry, looked up, the tested form may be a part): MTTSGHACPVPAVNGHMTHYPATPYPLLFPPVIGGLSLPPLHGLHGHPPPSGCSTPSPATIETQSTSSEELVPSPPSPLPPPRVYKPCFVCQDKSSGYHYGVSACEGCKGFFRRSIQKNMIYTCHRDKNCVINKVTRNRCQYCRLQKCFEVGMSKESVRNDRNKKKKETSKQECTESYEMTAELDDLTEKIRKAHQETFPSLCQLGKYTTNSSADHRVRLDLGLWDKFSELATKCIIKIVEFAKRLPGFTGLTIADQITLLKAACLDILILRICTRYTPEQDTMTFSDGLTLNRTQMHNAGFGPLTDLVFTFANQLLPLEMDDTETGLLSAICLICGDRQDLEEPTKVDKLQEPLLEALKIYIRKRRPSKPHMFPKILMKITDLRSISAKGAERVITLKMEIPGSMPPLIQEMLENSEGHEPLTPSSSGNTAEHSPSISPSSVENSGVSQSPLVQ

| SMILES | outcome [1] | outcome [2] | outcome [3] | outcome [4] | outcome [5] | outcome [6] | outcome [7] | outcome [8] | outcome [9] | outcome [10] | outcome [11] | outcome [12] | outcome [13] | outcome [14] | outcome [15] | outcome [16] | outcome [17] | AC50 [8] |
| --- | --- | --- | --- | --- | --- | --- | --- | --- | --- | --- | --- | --- | --- | --- | --- | --- | --- | --- |
| Clc1ccc(C(Cl)(Cl)Cl)cc1 | inactive | inactive | inactive | inactive | inactive | inactive | inactive | inactive | inactive | inactive | inactive | inactive | inactive | – | – | – | – | – |
| C=CC(=O)NCNC(=O)C=C | inactive | inactive | inactive | inactive | inactive | inactive | – | – | – | inactive | inactive | inactive | inactive | inactive | – | – | – | – |
| C=CC(N)=O | inactive | inactive | – | inactive | inactive | – | inactive | – | – | inactive | inactive | inactive | inactive | inactive | inactive | inactive | inactive | 15.8 µM (active) |
